Source: PubChem BioAssay
Rows were chosen to be rich in hits. Some 7% of all compounds tested hit in one or more screens of this group.
NR3A LBD binder: binders of NR3A ligand-binding domain, primary screen, biophysical, differential scanning fluorimetry, uHTS | Glutamate receptor ionotropic, NMDA 3A (GRIN3A) ligand-binding domain | 2.5% of 340,000 active | AID 1259313, 2017 | NR3A LBD differential scanning fluorimetry, Tm shift; 0% = protein alone, 100% = glycine-bound protein | Tm shift relative to glycine control, % at 25 µM;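 active means melting temperature shift of at least 10% of the positive control shift, at one fixed dose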
ADAM17 inh: ADAM17 inhibitors, primary screen, biochemical, QFRET. inhibition, % at 6.95 µM. Disintegrin and metalloproteinase domain-containing protein 17 (Homo sapiens), P78536. 0.83% of 370,000 active. recombinant ADAM17, EDANS/DABCYL FRET peptide cleavage;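 active means inhibition above the mean of compounds lying between control limits plus 3 SD, set per campaign, cut at about 8.5% in these data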;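 further: 0% = DMSO-only wells as the low control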
AHR act: AHR activators, primary screen, cell-based, luminescence, luciferase reporter, human. AHR-responsive luciferase reporter cells. activation, % at 5 µM. 2.5% of 320,000 active; in the data active means activation above about 47%;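 further: 0% = vehicle wells and 100% = reference agonist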
rCAG RNA binder: binders of r(CAG) RNA repeats, primary screen, biochemical, fluorescence | inhibition, % at 3 µM | 1.3% of 370,000 active | AID 651821, 2012 | r(CAG) RNA repeat, TO-PRO-1 dye displacement fluorescence;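 active means inhibition above the plate cutoff, the mean of all test compounds on that plate plus 3 SD, cut at about 35% in these data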;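 further: 0% = DMSO alone and 100% = 100 µM mitoxantrone as full dye displacement; higher means more dye released from RNA so lower well fluorescence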
ADAM10 inh: human ADAM10 inhibitors, primary screen, biochemical, QFRET, HTS. AID 720582, 2013. 0.62% of 370,000 active. Disintegrin and metalloproteinase domain-containing protein 10 (Homo sapiens), O14672. recombinant ADAM10, EDANS/DABCYL FRET peptide cleavage, 3 h. inhibition, % at 7 µM;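 active means inhibition above a per-campaign cutoff equal to the mean of compounds falling between control-based bounds plus 3 SD, cut at about 20% in these data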;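 further: 0% = DMSO wells while the 100% control is not disclosed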
proKLK7 act: proKLK7 zymogen activators, primary screen, biochemical, fluorescence intensity. Kallikrein-7 (Homo sapiens), P49862. purified proKLK7, EDANS-DABCYL substrate fluorescence; 100% is mature enzyme control, 0% vehicle. activation, % at 7 µM. 0.9% of 370,000 active. AID 652039, 2013;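 active means activation above the mean of all tested compounds plus 3 SD, computed per campaign excluding outliers beyond control limits, cut at about 13% in these data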
Target sequence (P49862 whole entry, looked up): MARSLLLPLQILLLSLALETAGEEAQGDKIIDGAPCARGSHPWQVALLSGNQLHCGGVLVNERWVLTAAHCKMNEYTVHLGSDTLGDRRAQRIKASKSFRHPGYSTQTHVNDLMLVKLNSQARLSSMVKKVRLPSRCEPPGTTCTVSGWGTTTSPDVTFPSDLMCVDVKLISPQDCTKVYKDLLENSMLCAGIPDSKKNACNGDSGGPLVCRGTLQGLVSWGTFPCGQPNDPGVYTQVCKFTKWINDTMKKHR
rCAG binder conf: small molecules binding CAG repeat RNA – biochemical, fluorescence, confirmation; shares compounds with rCAG RNA binder; r(CAG) RNA repeat, TO-PRO-1 dye displacement fluorescence; inhibition, % at 3 µM; 70% of 4,300 active; AID 652065, 2013;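 active means inhibition above a per-plate cutoff, the mean inhibition of sample wells plus 3 SD, cut at about 35% in these data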;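 further: loss of TO-PRO-1 fluorescence as compound displaces dye from 1x1 AA loop RNA; 0% = DMSO only wells and 100% = 100 µM mitoxantrone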
dCAG dye counter: displacement of TO-PRO-1 from CAG DNA duplex, counter-screen for rCAG RNA repeat binder project, biochemical, fluorescence, TO-PRO-1 dye, d(CAG) DNA oligo; shares compounds with rCAG RNA binder; d(CAG) DNA oligo TO-PRO-1 dye displacement; inhibition, % at 3 µM; 94% of 4,300 active;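 active means inhibition above its plate's cutoff, the mean test-well inhibition plus 3 SD, cut at about 4.8% in these data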;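 further: 0% = DNA dye mix with DMSO and 100% = 100 µM mitoxantrone; hits displace the dye from DNA and so lower well fluorescence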
dCAG dye DR: inhibitors of DNA CAG/GTC TO-PRO-1 complex, dose response, counter-screen for rCAG RNA repeat binder project, biochemical, fluorescence, TO-PRO-1 dye; 20% of 250 active; AID 686960, 2013; IC50, µM; DNA CAG/GTC duplex TO-PRO-1 dye displacement fluorescence; shares compounds with rCAG RNA binder; in the data active means IC50 below about 10 µM
The depositor's hits bear a star; i = inactive; nt = not tested or not shown.

SMILES | NR3A LBD binder | ADAM17 inh | AHR act | rCAG RNA binder | ADAM10 inh | proKLK7 act | rCAG binder conf | dCAG dye counter | others
O=C(O)COc1ccccc1/C=N/Nc1ccc(S(=O)(=O)N2CCOCC2)cc1[N+](=O)[O-] | 1 | 2 | 1 | 52* | 10 | 0 | 39* | 9.3*
Clc1cccc(Cc2c(-c3cccc(Br)c3)nc3ccc(Br)cn23)c1 | nt | 1 | nt | 52* | 5 | -3 | 39* | 9.1*
NC(=O)N/N=C/c1cccc(C(F)(F)F)c1 | 0 | -4 | 0 | -3 | -4 | 0 | nt | nt
O=C(/C=C/c1ccco1)NC(=S)Nc1cccc(-c2nc3ccccc3o2)c1 | 4 | -6 | 57* | 35* | -4 | 0 | 22 | 13*
C=CC[C@@H](CC(=O)N(CCO)Cc1ccccc1)C(=O)N[C@H](C)COC(=O)[C@@H](CC=C)Cc1ccc(F)cc1 | 1 | 2 | 4 | -9 | 6 | 1 | nt | nt
COC(=O)C[C@@H]1CC[C@@H]2[C@@H](COc3ccc(NC(=O)Nc4ccc(F)cc4)cc3C(=O)N2C)O1 | nt | -4 | nt | 6 | -1 | 0 | nt | nt
O=C(c1ccc(F)cc1)C1CCN(CCCn2c(=O)[nH]c3ccccc32)CC1 | nt | -3 | nt | 0 | -5 | 1 | nt | nt
O=C(CN1C(=O)NC2(CCCCC2)C1=O)Nc1ccc(Cl)cc1 | 4 | 0 | 2 | 0 | -4 | 0 | nt | nt
CC(C)C1=CC2C3C(=O)N(c4ccccc4)C(=O)C3C1C(=O)C2(C)O (stereo not given) | nt | 0 | nt | 2 | 5 | 0 | nt | nt
Cc1ccc(S(=O)(=O)Nc2ccc3ccccc3c2[N+](=O)[O-])cc1 | -14 | 7 | nt | 61* | 8 | 0 | 52* | 18*
CC(C)(Sc1ccc(CCN(CCCCC2CCCCC2)C(=O)NC2CCCCC2)cc1)C(=O)O | -1 | -1 | -4 | 49* | 4 | 1 | 55* | 17* | dCAG dye DR=>30
N#Cc1c(NC(=O)Cn2cnc3ccccc3c2=O)oc(-c2ccccc2)c1-c1ccccc1 | 3 | 7 | -3 | 43* | 10 | 1 | 34 | 14*
COc1ccc(CCNC(=O)Nc2ccc3c(c2)c(=O)n(C)n3Cc2ccc(F)cc2)cc1OC | nt | -386 | nt | 1 | i | 12 | nt | nt
CC(NC(=O)CN1c2cccc3cccc(c23)S1(=O)=O)c1ccc(S(N)(=O)=O)cc1 (stereo not given) | -2 | -69 | 11 | 40* | -253 | 0 | 16 | 10*
Cc1ccc(-c2cc(-c3nnc(SCC(=O)Nc4ccccc4-c4ccccc4)n3N)[nH]n2)cc1 | nt | 3 | nt | 7 | 4 | 0 | nt | nt
O=C(CSc1ccc2ccccc2c1)Nc1ccc(S(=O)(=O)Nc2nccs2)cc1 | 13* | 5 | 3 | 74* | 7 | 0 | 71* | 36*
Cc1ccc(N2NC(=O)/C(=C\c3cc4c(cc3[N+](=O)[O-])OCO4)C2=O)cc1C | -14 | -6 | 0 | 64* | -24 | 0 | 45* | 18*
Cc1ccccc1C(=O)Nc1cccc(C(=O)Nc2ccccc2C(=O)O)c1 | -5 | 0 | -3 | 36* | -3 | 0 | 23 | 3
CCOC(=O)COc1cc(OCC(=O)OCC)c2c3c(c(=O)oc2c1)CCCC3 | 1 | -127 | nt | -1 | -313 | 2 | nt | nt
O=C(NCc1ccco1)C1CCCN1C(=O)Nc1ccccc1Cl (stereo not given) | -1 | -1 | -3 | -1 | -5 | 0 | nt | nt
COc1ccc(C(=O)Nc2ccc3c(c2)OCCO3)c(OC)c1 | nt | -2 | nt | -1 | -13 | 0 | nt | nt
O=S(=O)(Nc1ncnc2sc3c(c12)CCC3)c1ccc2ccccc2c1 | -3 | -3 | 3 | 69* | 0 | 1 | 56* | 21*
O=C(O)CSc1nc(-c2ccccc2)c(-c2ccccc2)[nH]1 | -1 | -13 | 1 | 1 | -32 | 0 | nt | nt
CCN(CC)C(=O)CC[C@H]1CC[C@]2(CCCN(Cc3ccc(OC)cc3)C2)O1 | nt | 0 | nt | -3 | 3 | -1 | nt | nt
Cc1coc2c1C(=O)C(=O)c1c-2ccc2c1CCCC2(C)C | -10 | -13 | 7 | 43* | -54 | 2 | 23 | 13*
SMILES | NR3A LBD binder | ADAM17 inh | AHR act | rCAG RNA binder | ADAM10 inh | proKLK7 act | rCAG binder conf | dCAG dye counter | others
CC(=O)c1sc(NC(=O)c2ccc(Cl)cc2)nc1C | 0 | -4 | -2 | 0 | -1 | 0 | nt | nt
CCc1ccc(S(=O)(=O)/N=C2\C=C(NS(=O)(=O)c3ccccc3)C(=O)c3ccccc32)cc1 | 2 | -4 | nt | 59* | 0 | 0 | 89* | 66*
O=C(CSc1nc2ccccc2n1Cc1ccc(Cl)cc1)N/N=C/c1ccccc1C(=O)O | -11 | -4 | 0 | 53* | -19 | 0 | 56* | 18*
CCc1nnc(NS(=O)(=O)c2ccc(NC(=O)CCC(=O)OC)cc2)s1 | 2 | 0 | 0 | 0 | 0 | -1 | nt | nt
CC1Cc2ccccc2N1C(=O)COC(=O)c1ccccc1NCCO (stereo not given) | 3 | -474 | 5 | -1 | i | 12 | nt | nt
C=CC[C@@H](CC(=O)NCCO)C(=O)N[C@@H](COC(=O)[C@@H](CC=C)Cc1ccc(F)cc1)Cc1c[nH]c2ccccc12 | 0 | 3 | 2 | -5 | 7 | 0 | nt | nt
O=C(/C=C/c1ccco1)NC(=S)Nc1cccc([N+](=O)[O-])c1 | 2 | -1 | 13 | 54* | 9 | -1 | 33 | 18*
Cc1noc(NS(=O)(=O)c2ccc(NC(=O)CSc3nc4c(cc3C#N)CCCCC4)cc2)c1C | -23 | -4 | 1 | 42* | -9 | 2 | 34 | 8.2*
Cc1cc(NS(=O)(=O)c2ccc(Nc3nc(-c4ccc(O)cc4)cs3)cc2)no1 | 4 | -1 | 60* | 52* | 0 | 0 | 33 | 9.7*
